Experimental findings from PubChem BioAssay (Tox21) are described below.

Molecules are shown by their SMILES. Where “and” joins values, the source holds several entries; their conditions need not be identical. Equal entries are not always repeated. Results filed as inconclusive are left out. A structure can be active in one record and inactive in another. Values without a mark were called inactive. Calls of active or inactive are those of the source. Calls come from the whole dose curve.
% is set by controls: 0 for no effect and ±100 for the full control effect; potency is the fitted concentration of half-maximal effect.

Peroxisome proliferator-activated receptor gamma (Homo sapiens), sequence (P37231 whole entry, looked up): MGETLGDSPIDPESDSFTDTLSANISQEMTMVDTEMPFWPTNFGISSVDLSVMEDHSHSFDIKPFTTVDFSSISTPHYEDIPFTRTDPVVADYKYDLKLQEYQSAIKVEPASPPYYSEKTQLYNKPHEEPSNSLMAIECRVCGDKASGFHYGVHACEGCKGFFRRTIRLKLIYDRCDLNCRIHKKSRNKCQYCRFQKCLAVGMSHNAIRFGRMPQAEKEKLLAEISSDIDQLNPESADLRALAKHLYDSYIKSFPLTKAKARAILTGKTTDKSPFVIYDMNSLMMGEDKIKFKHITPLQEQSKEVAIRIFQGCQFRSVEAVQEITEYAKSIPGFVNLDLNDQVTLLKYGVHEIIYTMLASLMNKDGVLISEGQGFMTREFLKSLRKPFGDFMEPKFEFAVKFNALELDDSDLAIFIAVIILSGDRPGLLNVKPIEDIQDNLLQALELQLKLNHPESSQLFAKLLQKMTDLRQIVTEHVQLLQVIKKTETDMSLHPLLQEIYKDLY

The test has as its target Peroxisome proliferator-activated receptor gamma (Homo sapiens) (UniProt P37231). Nature of the test: qHTS assay to identify small molecule antagonists of the peroxisome proliferator-activated receptor gamma (PPARg) signaling pathway (AID 743191). Note: nearly all actives have a fitted effect of over 30% in size. Conditions: HEK293H PPARg-UAS-bla, beta-lactamase ratio, antagonist, 17 h; series mostly up to 62.6 µM; ratio activity, negative = inhibition: at the top concentration. The source says: U.S. Tox21 Program National Center for Advancing Translational Sciences [NCATS] NIH Chemical Genomics Center [NCGC] U.S. Environmental Protection Agency [EPA] National Institutes of Environmental Health Sciences [NIEHS] National Toxicology Program [NTP] U.S. Food and Drug Administration [FDA] Tox21 Assay Overview: The peroxisome proliferator-activated receptors (PPARs) are lipid-activated transcription factors of the nuclear receptor superfamily with three distinct subtypes namely PPAR alpha, PPAR delta (also called PPAR beta) and PPAR gamma (PPARg). All these subtypes heterodimerize with Retinoid X receptor (RXR) and these heterodimers regulate transcription of various genes. PPAR-gamma receptor (glitazone receptor) is involved in the regulation of glucose and lipid metabolism. To identify the compounds that inhibit PPAR-gamma signaling, GeneBLAzer PPAR gamma UAS-bla HEK293H cell line (Invitrogen, Carlsbad, CA, USA) containing a beta-lactamase reporter gene under control of an Upstream Activator Sequence (UAS) was used to screen the Tox21 compound library.
Tox21 Assay Protocol Summary: PPARg-bla cells were dispensed at 3000 cells/6uL/well in 1536-well black wall/clear bottom plates using a Multidrop Combi (Thermo Fisher Scientific, Waltham, MA) dispenser. After the assay plates were incubated at 37C and 5% CO2 for 5 h, 23 nL of compounds dissolved in DMSO, positive controls or DMSO only was transferred to the assay plate by a Pintool station (Kalypsys, San Diego, CA). The assay plates were incubated at 37C for 17 h. After 1 uL of LiveBLAzerTM B/G FRET substrate was added using a Bioraptr Flying Reagent Dispenser (FRD) workstation (Beckman Coulter, Indianapolis, IN, USA), the plates were incubated at room temperature for 1 h, and fluorescence intensity was measured by an Envision plate reader (PerkinElmer, Shelton, CT).
On to `c1ccc(-c2cccc(-c3ccccc3)c2)cc1`, for which the Potency result is “inactive”.

In the case of `COC(=O)c1sccc1S(=O)(=O)NC(=O)Nc1nc(C)nc(OC)n1`, the Potency entry was “inactive”.

For `CC(O)CCO` (stereo not given), the “ratio activity, negative = inhibition” value was -0.122% [at 81.1 µM].

With `O=[N+]([O-])c1ccc(O)c([N+](=O)[O-])c1`, the “ratio activity, negative = inhibition” value is -21.5% [at 81.1 µM].

For the compound `c1ccc(N=Nc2ccccc2)cc1`, the “ratio activity, negative = inhibition” value was 4.76% [at 81.1 µM].

Turning to `Nc1cccnc1`, the “ratio activity, negative = inhibition” value is -1.21%.

For `Cc1cc(Cl)ccc1OCCCC(=O)O`, the Potency result is “inactive”.

`NC(=S)Nc1ccccc1`: the Potency result was “inactive”.

`CCN(N=O)C(N)=O`: the Potency entry is “inactive”.

`CCCCN(CC)c1c([N+](=O)[O-])cc(C(F)(F)F)cc1[N+](=O)[O-]`: the Potency entry is “inactive”.

As to `Cc1ccccc1[N+](=O)[O-]`, the Potency entry is “inactive”.

On to `C=C(C)[C@H]1Cc2c(ccc3c2O[C@@H]2COc4cc(OC)c(OC)cc4[C@@H]2C3=O)O1`, for which the Potency was 13.3 µM (active).

For the compound `CCC(C)(c1ccc(O)cc1)c1ccc(O)cc1`, the Potency is 30.9 µM (active) and 38.9 µM (active).

In the case of `N[C@@H](Cc1ccc(N(CCCl)CCCl)cc1)C(=O)O`, the “ratio activity, negative = inhibition” value is -12.9%.

Consider `CNC(=O)Oc1cccc2c1OC(C)(C)O2`, for which the “ratio activity, negative = inhibition” value was -10.9%.

Regarding `N#Cc1cc(Br)c(O)c(Br)c1`, the Potency was 54.9 µM (active) and 21.1 µM (active).

Consider `CCCCOCCOP(=O)(OCCOCCCC)OCCOCCCC`, for which the Potency result was “inactive”.

On to `CCN(CC)C(=O)SCc1ccc(Cl)cc1`, for which the “ratio activity, negative = inhibition” value is 1.71% [at 81.1 µM].

On to `N#CC(Br)Br`, for which the “ratio activity, negative = inhibition” value is -6.56%.

Regarding `CCCCCc1cc(O)cc(O)c1`, the Potency was 24.7 µM (active).

For `CCCCN(CCCC)N=O`, the “ratio activity, negative = inhibition” value was -3.31%.

As to `CC(C)NC(C)C`, the Potency entry is “inactive”.

As to `C#CCOS(=O)OC1CCCCC1Oc1ccc(C(C)(C)C)cc1` (stereo not given), the Potency was 43.6 µM (active).

Take `CCCCCCOC(=O)c1ccccc1C(=O)OCCCCCC`: the Potency entry was “inactive”.

As to `NCc1cccnc1`, the “ratio activity, negative = inhibition” value is 10.6%.

Take `Oc1ccc(-c2ccccc2)cc1`: the Potency is 30.5 µM (active).

Regarding `CNC(=O)N(C)c1nnc(C(C)(C)C)s1`, the Potency result was “inactive”.

With `COc1ccc(C(CN(C)C)C2(O)CCCCC2)cc1` (stereo not given), the Potency result was “inactive”.

Turning to `ClC1C(Cl)C(Cl)C(Cl)C(Cl)C1Cl` (stereo not given), the Potency result was “inactive”.

As to `Oc1cc(Cl)ccc1Cl`, the “ratio activity, negative = inhibition” value is 13%.

For `COP(=O)(OC)OC`, the Potency result is “inactive”.

As to `CN(C)C(=O)Nc1ccc(Cl)cc1`, the “ratio activity, negative = inhibition” value is 9.53%.

On to `Nc1c(Cl)cc([N+](=O)[O-])cc1Cl`, for which the Potency entry was “inactive”.

For the compound `CCN(CC)N=O`, the Potency result was “inactive”.

As to `CCCCC(CC)COC(=O)Cl` (stereo not given), the “ratio activity, negative = inhibition” value was 6.43%.

`Nn1cnnc1`: the Potency result was “inactive”.

With `O=C(NC(=O)c1c(F)cccc1F)Nc1ccc(Cl)cc1`, the “ratio activity, negative = inhibition” value is 11.7%.

Turning to `NNC(N)=S`, the “ratio activity, negative = inhibition” value was -5.47%.

For the compound `CC1(C)C(C=C(Cl)Cl)C1C(=O)OC(C#N)c1cccc(Oc2ccccc2)c1` (stereo not given), the “ratio activity, negative = inhibition” value was 2%.

With `CCCCNC(=O)n1c(NC(=O)OC)nc2ccccc21`, the “ratio activity, negative = inhibition” value is -11.5%.
